# Test results reported in PubChem BioAssay AID504847 (National Center for Advancing Translational Sciences (NCATS), 2011).
# Out of some 400,000 compounds screened, about 3,700 (0.93%) were called active. Another 3% or so got no clear call; they are omitted. The sample as a whole holds a higher share of actives than the screen did. A number with no mark means an inactive call. Calls follow the shape of the dose curve; as a rule, active = well fitted inhibition curve with a large enough effect; inconclusive = small, poorly fitted or top-dose-only effect, or another doubt; inactive = no such curve, though single readings can be large or run the other way.
# Molecular target: Vitamin D3 receptor (Homo sapiens) (UniProt P11473)
# Experiment: Inhibitors of the vitamin D receptor (VDR): qHTS
# Conditions: VDR-SRC2-3 peptide fluorescence polarization, 2 h; max response, negative = inhibition: active compounds read low
# Source text: The vitamin D receptor (VDR) is a ligand-activated transcription factor and is partially responsible for the regulation of the endocrine system. This includes the transcriptional regulation of genes involved in the production of the parathyroid hormone (PTH) and the regulation of the blood calcium level. High levels of PHT can cause hypercalcemia in the case of primary and tertiary hyperparathyroidism. The VDR-mediated gene regulation, activated by its ligand 1,25-dihydroxyvitamin D3 (1,25-(OH)2D3), is governed by the recruitment of coactivators. Our hypothesis is that small molecules, with the ability to inhibit the interaction between VDR and certain coactivators, are able to selectively modulate VDR-mediated transcription. Our long term objective is the application these VDR-coactivator inhibitors to study the role of VDR-coactivator binding for specific VDR regulated genes. Ultimately, these molecules can be developed into new treatments for hypercalcemic hyperparathyroidism. No small molecule or non-peptide inhibitors are known for the VDR-coactivator interaction.
# In a collaboration between the University of Wisconsin, Milwaukee and the NIH Chemical Genomics Center (NCGC) a HTS-compatible enzymatic assay was developed. The assay uses fluorescence polarization as its read-out to measure the inhibition between VDR and coregulator peptide SRC2-3 exerted by small molecules. This assay was used to screen the NIH Molecular Libraries Small Molecule Repository (MLSMR).
# NIH Chemical Genomics Center [NCGC]
# NIH Molecular Libraries Probe Centers Network [MLPCN]
# Assay Submitter (PI): Alexander Arnold, University of Wilwaukee
# Both solutions are kept at 4 deg C and protected from light and dispensed using a Kalypsys dispenser. Then 23nl of compounds and controls are added with Kalypsys pintool. […] Plate is centrifuged at 1000 RPM for 15 seconds to remove any residual bubbles. The plate is then incubate at ambient room temperature for 2 hours.
# % is scaled to controls: 0 for no effect and ±100 for the full control effect; potency is read from the fitted curve at half-maximal effect.
# Chain of Vitamin D3 receptor (Homo sapiens) (P11473 whole entry, looked up): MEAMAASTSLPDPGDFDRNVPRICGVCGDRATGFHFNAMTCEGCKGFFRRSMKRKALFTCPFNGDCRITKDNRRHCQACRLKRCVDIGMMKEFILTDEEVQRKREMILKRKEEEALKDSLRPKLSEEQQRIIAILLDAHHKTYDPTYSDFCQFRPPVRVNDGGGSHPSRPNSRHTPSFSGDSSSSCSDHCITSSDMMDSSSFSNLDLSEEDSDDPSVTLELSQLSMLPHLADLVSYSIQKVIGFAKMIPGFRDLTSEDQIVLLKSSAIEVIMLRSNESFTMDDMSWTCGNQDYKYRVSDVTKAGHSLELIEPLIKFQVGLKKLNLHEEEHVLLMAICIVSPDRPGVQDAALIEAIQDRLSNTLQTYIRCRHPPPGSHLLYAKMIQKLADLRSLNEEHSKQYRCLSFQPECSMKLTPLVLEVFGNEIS
SMILES,Potency,"max response, negative = inhibition"
Cc1ccccc1NC(=O)c1c(NC(=O)c2ccccc2F)sc2c1CCC(C)C2 (stereo not given),,-12.5%
O=C(Cn1cnc2c(OCc3ccccc3)ncnc21)NCc1nc2ccccc2[nH]1,79.4 µM (active),
CN(C)c1nc(NN)nc(Nc2ccc(F)cc2)n1,,-11.3%
CCCC(=O)Nc1ccc(NC(=O)c2sc3ccccc3c2Cl)cc1,,1.71%
O=C(c1cccc(Br)c1)N1CCN(Cc2cc(=O)n3nc(-c4ccccc4)sc3n2)CC1,,13%
COc1ccc(C2CC(=O)N(Cc3ccccc3C)c3c2c(C)nn3-c2nc(C)cc(C)n2)c(OC)c1 (stereo not given),,5.38%
Cc1ccc(C(=O)Nc2c(C(=O)NC(C)(C)C)oc3ccccc23)cc1,,12.7%
COCCn1c(=O)c(-c2ccccc2)nc2cnc(N3CCOCC3)nc21,,8.94%
O=c1[nH]c(/C=C\c2cccc(C(F)(F)F)c2)nc(O)c1[N+](=O)[O-],44.7 µM (active),
O=C(c1cccnc1)N(c1cc2sc(=O)oc2c2ccccc12)S(=O)(=O)c1ccccc1,25.1 µM (active),
O=C(CCN1CCc2ccccc2C(O)(c2ccccc2)C1)c1ccc2c(c1)OCCO2 (stereo not given),35.5 µM (active),
Cc1ccc(O)c(NC(=O)c2cc(-c3ccc(F)cc3)no2)c1,,12%
CN(C)S(=O)(=O)N1CCN(c2ccc([N+](=O)[O-])cc2)CC1,,-2.16%
CN1[C@H]2CC(OC(=O)[C@@H](CO)c3ccccc3)C[C@H]1[C@H]1O[C@H]12 (stereo not given in full),,7.07%
CC1=C(c2ccc(F)cc2)S(=O)(=O)N=C1N1CCC(C(=O)NCCc2ccccc2C)CC1,,9.29%
O=C(Nc1ccc2nc(SCCOc3ccccc3Cl)sc2c1)c1ccco1,,5.06%
COc1ccc(CCNC(=O)CCCCn2c(=O)c3ccccc3n(Cc3ccccc3C)c2=O)cc1OC,,7.91%
O=c1cc(CO)oc(C(Nc2cccc([N+](=O)[O-])c2)c2ccccn2)c1O (stereo not given),79.4 µM (active),
CCOC(=O)C1CCN(C(=O)Nc2ccc(Cl)cc2)CC1,,6.67%
O=C1c2ccccc2C(=O)N1c1ccc(S(=O)(=O)N2CCOCC2)c2ccccc12,,-4.23%
Nc1ncnc2c1c(I)cn2[C@@H]1C[C@H](N)[C@@H](O)[C@H]1O,,-8.19%
CCOCCn1ccc2c(OCC(=O)NCc3ccc(C)cc3)cccc2c1=O,,10.6%
Cc1ccc(CS(=O)(=O)CCC(=O)NCc2ccc(F)cc2)cc1,,-16.2%
CCC(Sc1nnc(-c2ccc(OC)cc2)c(-c2ccc(OC)cc2)n1)C(=O)NC1CCCCC1 (stereo not given),,11.6%
O=C(c1cc(-c2ccc(Cl)cc2)on1)N1CCN(c2ccccc2)CC1,,0.117%
